Source: PubChem BioAssay (NCI)
The panel holds about 79,000 compounds, 15% with a hit somewhere; the sample as a whole holds those more often. Calls of active or inactive are those of the source. No stated cut-off is given here; in the data, active means growth inhibition above about 70%; inactive means the rest.

Test: NCI Yeast Anticancer Drug Screen. Data for the rad50 strain (AID 155);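 further: 0% = growth of vehicle-only cultures of the same strain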
Conditions: S. cerevisiae rad50 strain growth inhibition; at 50.0 µM; hits give high values
Procedure, shortened: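 Inhibition values express reduced yeast growth in compound-treated cultures relative to vehicle-treated controls.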
With `c1ccc(N2C3Sc4ncccc4C2Sc2ncccc23)cc1` the growth inhibition was -20.4% (inactive). With `OC1(C(O)(c2ccc(-c3ccccc3)cc2)c2ccc(-c3ccccc3)cc2)CCCCC1` the growth inhibition was -11% (inactive). With `COc1cc(/C=C2\SC(=S)N(/C=C(/C#N)C(=O)c3ccc4ccccc4c3)C2=O)cc(OC)c1OC` the growth inhibition was 21.3% (inactive). For `O=C1CCN2C(=O)CCN12`, the growth inhibition was 1.1% (inactive). With `CC(=O)Nc1c(C)ncn(-c2ccccc2)c1=O` the growth inhibition was -36.9% (inactive). For `CCNc1ncc2nc(CC(=O)OC)c(=O)n(CC)c2n1`, the growth inhibition was -10.3% (inactive). In the case of `CC(=O)OC1C(C(O)CO)OC2OC(C)(C)OC21` (stereo not given), the growth inhibition is reported as -10.9% (inactive). With `CC(C)=CCC/C(C)=C/CC/C(C)=C/C1CCC(=O)C1(C)C` (stereo not given) the growth inhibition was 5% (inactive). With `CCOc1ccccc1NC(=O)C(=O)C(c1ccccc1)S(=O)(=O)Cc1ccccc1` (stereo not given) the growth inhibition was -1% (inactive). With `Oc1ccc2ccccc2c1-c1c(OC(c2ccccc2)c2ccccc2)ccc2ccccc12` the growth inhibition was 5.9% (inactive). For `NC(N)=N/N=C(\c1nc2ccc([N+](=O)[O-])cc2[nH]c1=O)C(O)c1ccc([N+](=O)[O-])cc1` (stereo not given), the growth inhibition was -16% (inactive). With `CCOC(=O)CC1C(C)C(C)NC(C)C1C` (stereo not given) the growth inhibition was -1.85% (inactive). With `O=C1CCCCC1N1CCCCC1` (stereo not given) the growth inhibition was -4.95% (inactive). For `CN(C)C(=O)c1cccnc1`, the growth inhibition was 0.25% (inactive). With `CC(CCC(=O)O)[C@H]1CCC2[C@@H]3C(=O)C[C@@H]4CC(O)CC[C@]4(C)C3CC[C@@]21C` (stereo not given in full) the growth inhibition was 38.8% (inactive). With `CCC(c1ccccc1)c1cc(C(C)(C)C)cc(C(C)(C)C)c1O` (stereo not given) the growth inhibition was 31.9% (inactive). With `CC(=O)Nc1ccc(S(=O)(=O)O)nc1` the growth inhibition was 0.45% (inactive). For `CCCCCCc1ccc2c3cccc4cccc(c5cccc1c52)c43`, the growth inhibition was -9.25% (inactive). For `CCCCCCC(C)(O)C(C)O` (stereo not given), the growth inhibition was 27.8% (inactive). With `CN=C1SC(C)(C)NN1C` the growth inhibition was 9.2% (inactive). In the case of `CCSC(SCC)C(NC(C)=O)C(O)C(O)COC(=O)c1ccccc1` (stereo not given), the growth inhibition is reported as 6.05% (inactive). In the case of `c1ccc(CSc2ccc3ccccc3c2)cc1`, the growth inhibition is reported as -4.3% (inactive). For `COC(OC)c1cccnc1C`, the growth inhibition was -25.6% (inactive). In the case of `O=C(C(=O)c1cccc(Cl)c1)c1ccccc1`, the growth inhibition is reported as 21.4% (inactive). For `COc1ccc(C(CCl)(CCl)c2ccc(OC)c(C)c2)cc1C`, the growth inhibition was -23.3% (inactive). In the case of `CC(=O)C1=CN(Cc2ccccc2)C(O)CC1C(N)=O` (stereo not given), the growth inhibition is reported as 7.55% (inactive). In the case of `O=C(Nc1cc([N+](=O)[O-])ccc1F)Oc1ccc(OCc2ccccc2)cc1`, the growth inhibition is reported as 11.9% (inactive). For `CCOC(=O)c1ccc(NCc2nc3ccccc3nc2C)cc1`, the growth inhibition was -17.8% (inactive). For `COC(=O)Nc1cccc(NC(=O)C(=O)O)c1`, the growth inhibition was -0.1% (inactive). In the case of `O=C1c2ccccc2C(=O)N1/N=N/N1C(=O)c2ccccc2C1=O`, the growth inhibition is reported as 97.5% (active). For `OC1CCC(O)[C@H]2[C@@H]1[C@@H]1S[C@H]2c2ccccc21` (stereo not given in full), the growth inhibition was -2.55% (inactive). In the case of `CC(C)(C)C(=O)CC(=O)C(C)(C)C.[Cu]`, the growth inhibition is reported as -10.2% (inactive). For `O.O.[Cl][Pt+2][Cl].[NH-]CC1(C[NH-])CCCCC1`, the growth inhibition was 10.4% (inactive). For `COc1cccc(CC2C(=O)N=C(NC(C)=O)N2C)c1OC(C)=O` (stereo not given), the growth inhibition was -35% (inactive). For `O=C(COc1cc(Cl)c(Cl)cc1Cl)Oc1ccccc1`, the growth inhibition was -0.3% (inactive). With `COC(=O)/C=C(\C(=O)OC)C(C(=O)c1ccccc1)=P(c1ccccc1)(c1ccccc1)c1ccccc1` the growth inhibition was -9.95% (inactive). For `CCCSc1ccc2c3c(cccc13)C(=O)OC2=O`, the growth inhibition was 47.5% (inactive). For `O=S1(=O)c2ccc(cc2)N=CC=Nc2ccc1cc2`, the growth inhibition was 5.25% (inactive). For `CC1CCc2c(O)ccc(O)c21` (stereo not given), the growth inhibition was 5.7% (inactive). For `COc1ccc(OC2OC(CO)C(OCc3ccccc3)C(OCc3ccccc3)C2OCc2ccccc2)cc1` (stereo not given), the growth inhibition was 5.6% (inactive).
